The source of these data is PubChem BioAssay (EPA / NIEHS).

Read-out in test [1]: Matrix Metallopeptidase 9 (MMP9), MMP9 (gene 4318)
As to the kind of experiment: BSK_KF3CT_MMP9: BioMAP Diversity Plus: KF3CT Assay for Matrix Metallopeptidase 9 (MMP9) Biomarker Activity (AID 2283074).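 Also: MMP9 protein level quantified by ELISA in the co-culture.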 The following applies: primary human keratinocytes with fibroblasts; actives raise or lower the signal. In short, it runs like this:
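ELISA read-out of MMP-9 at 24 h post-dosing in a co-culture of human skin keratinocytes and foreskin fibroblasts. Gain or loss of signal was fitted in both directions against DMSO.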

Read-out in test [2]: urokinase plasminogen activator (uPA), PLAU (gene 5328)
As to the kind of experiment: BSK_KF3CT_uPA: BioMAP Diversity Plus: KF3CT Assay for urokinase plasminogen activator (uPA) Biomarker Activity (AID 2283075). The following applies: primary human keratinocytes with fibroblasts; actives raise or lower the signal. In short, it runs like this: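 Skin co-culture (keratinocytes + foreskin fibroblasts), human primary; 24 h post-dose; uPA by ELISA; gain/loss fit vs DMSO baseline.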

Read-out in test [3]: CD40, CD40 (gene 958)
As to the kind of experiment: BSK_LPS_CD40: BioMAP Diversity Plus: LPS Assay for CD40 Biomarker Activity (AID 2283076). The following applies: primary human HUVEC with PBMC; actives raise or lower the signal. Summed up: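 HUVEC plus PBMC co-culture stimulated with LPS; CD40 quantified by ELISA 24 h after compound dosing. Fitting was bidirectional relative to DMSO. SRB staining of parallel cultures flagged overt cytotoxicity.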

Read-out in test [4]: E-selectin (Homo sapiens) (UniProt P16581)
As to the kind of experiment: BSK_LPS_Eselectin: BioMAP Diversity Plus: LPS Assay for Eselectin Biomarker Activity (AID 2283077). The following applies: primary human HUVEC with PBMC; actives raise or lower the signal. In short, it runs like this:
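Human umbilical vein endothelial cells co-cultured with PBMC under LPS stimulation; cell-surface E-selectin measured by ELISA 24 h after dosing. Change in either direction versus DMSO, with SRB total-protein staining in parallel cultures for cytotoxicity.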

Read-out in test [5]: Interleukin-8 (IL8), CXCL8 (gene 3576)
Description: BSK_LPS_IL8: BioMAP Diversity Plus: LPS Assay for Interleukin-8 (IL8) Biomarker Activity (AID 2283078). The following applies: primary human HUVEC with PBMC; actives raise or lower the signal. Summed up: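 Human umbilical vein endothelial cells co-cultured with PBMC, LPS-stimulated, exposed to compound for 24 h. IL-8 quantified by ELISA; fitted in both directions against DMSO, with SRB total-protein staining of parallel cultures for cytotoxicity.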

The nature of test [6]: BSK_LPS_SRB: Viability Assessment in the BioMAP Diversity Plus: LPS Assay (AID 2283079).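 Also: total protein by sulforhodamine B absorbance as a cytotoxicity measure; measured one day after compound addition.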 The following applies: primary human HUVEC with PBMC. In short, it runs like this: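 Co-culture of human umbilical vein endothelial cells and PBMC, read 24 h after dosing. Total protein by 0.1% SRB staining after 10% TCA fixation, absorbance at 560 nm; bidirectional fit against DMSO.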

Read-out in test [7]: Interleukin-1 alpha (IL1a), IL1A (gene 3552)
As to the kind of experiment: BSK_LPS_IL1a: BioMAP Diversity Plus: LPS Assay for Interleukin-1 alpha (IL1a) Biomarker Activity (AID 2283080). The following applies: primary human HUVEC with PBMC; actives raise or lower the signal. In short, it runs like this: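 Human umbilical vein endothelial cells co-cultured with PBMC and stimulated with LPS; IL-1a measured by ELISA 24 h after dosing. Bidirectional fitting against DMSO; cytotoxicity checked by SRB staining in parallel cultures.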

Read-out in test [8]: Monocyte Chemoattractant Protein-1 (MCP1), CCL2 (gene 6347)
Description: BSK_LPS_MCP1: BioMAP Diversity Plus: LPS Assay for Monocyte Chemoattractant Protein-1 (MCP1) Biomarker Activity (AID 2283081).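 Also: secreted MCP-1 protein quantified by ELISA in culture supernatant.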 The following applies: primary human HUVEC with PBMC; actives raise or lower the signal. Summed up:
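Human umbilical vein endothelial cells co-cultured with PBMC, LPS-stimulated; secreted MCP-1 measured by ELISA 24 h after compound addition. Bidirectional curve fitting against DMSO baseline; SRB total-protein staining in parallel cultures for cytotoxicity.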

Test [9] in a line: BSK_LPS_PGE2: BioMAP Diversity Plus: LPS Assay for Prostaglandin E2 (PGE2) Biomarker Activity (AID 2283082). The following applies: primary human HUVEC with PBMC; actives raise or lower the signal. In short, it runs like this: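 PGE2 release measured by ELISA in an LPS-activated co-culture of human umbilical vein endothelial cells and peripheral blood mononuclear cells, read at 24 h post-dosing. DMSO served as baseline for bidirectional curve fitting.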

Read-out in test [10]: Macrophage colony-stimulating factor (MCSF), CSF1 (gene 1435)
Description: BSK_LPS_MCSF: BioMAP Diversity Plus: LPS Assay for Macrophage colony-stimulating factor (MCSF) Biomarker Activity (AID 2283083). The following applies: primary human HUVEC with PBMC; actives raise or lower the signal. In short, it runs like this:
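HUVEC–PBMC co-culture, M-CSF measured by ELISA 24 h after chemical dosing. Fitted in both directions relative to DMSO as negative control; overt cytotoxicity assessed by SRB total-protein staining in parallel cultures.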

Read-out in test [11]: Tissue Factor, F3 (gene 2152)
Description: BSK_LPS_TissueFactor: BioMAP Diversity Plus: LPS Assay for Tissue Factor Biomarker Activity (AID 2283084). The following applies: primary human HUVEC with PBMC; actives raise or lower the signal. Summed up: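 Human umbilical vein endothelial cells co-cultured with PBMC were dosed with compound. Cell-surface CD142 was measured by ELISA 24 h later. Activity was fitted bidirectionally against DMSO, with SRB total-protein staining in parallel cultures for cytotoxicity.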

Read-out in test [12]: Tumor necrosis factor (Homo sapiens) (UniProt P01375)
Description: BSK_LPS_TNFa: BioMAP Diversity Plus: LPS Assay for Tumour Necrosis Factor alpha (TNFa) Biomarker Activity (AID 2283085).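 Also: TNFa protein level quantified by ELISA in the co-culture.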 The following applies: primary human HUVEC with PBMC; actives raise or lower the signal. In short, it runs like this:
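TNFa was quantified by ELISA in LPS-activated co-cultures of human endothelial cells and PBMC, 24 h post-dosing. Both increases and decreases versus DMSO were fitted.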

Read-out in a further test: CD38, CD38 (gene 952)
Description: BSK_SAg_CD38: BioMAP Diversity Plus: SAg Assay for CD38 Biomarker Activity (AID 2283087). The following applies: primary human HUVEC with PBMC; actives raise or lower the signal. Summed up: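 CD38 quantified by ELISA (fluorescence) in a superantigen-activated endothelial cell–PBMC co-culture at 24 h post-dose. Activity fitted in both directions relative to DMSO; parallel SRB and Alamar Blue cytotoxicity read-outs.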

Read-out in test [13]: CD40, CD40 (gene 958)
As to the kind of experiment: BSK_SAg_CD40: BioMAP Diversity Plus: SAg Assay for CD40 Biomarker Activity (AID 2283088). The following applies: primary human HUVEC with PBMC; actives raise or lower the signal. Summed up:
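HUVEC plus PBMC co-culture, superantigen-activated, with CD40 read by ELISA 24 h after dosing. Curves fitted in both directions against DMSO. Overt cytotoxicity checked by parallel SRB total-protein staining.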

Read-out in a further test: CD69, CD69 (gene 969)
Description: BSK_SAg_CD69: BioMAP Diversity Plus: SAg Assay for CD69 Biomarker Activity (AID 2283089).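 Also: cell surface CD69 protein quantified by ELISA with fluorescence detection.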 The following applies: primary human HUVEC with PBMC; actives raise or lower the signal. Summed up:
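Values derive from bidirectional fitting relative to DMSO vehicle. Cells: umbilical vein endothelium plus peripheral blood mononuclear cells, treated 24 h before fluorescent ELISA for CD69.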

Read-out in test [14]: Monocyte Chemoattractant Protein-1 (MCP1), CCL2 (gene 6347)
As to the kind of experiment: BSK_SAg_MCP1: BioMAP Diversity Plus: SAg Assay for Monocyte Chemoattractant Protein-1 (MCP1) Biomarker Activity (AID 2283090). The following applies: primary human HUVEC with PBMC; actives raise or lower the signal. In short, it runs like this:
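Values derive from bidirectional fitting of ELISA-measured MCP1 against DMSO controls. Readings were taken 24 h after dosing human vascular endothelial cells co-cultured with peripheral blood mononuclear cells under superantigen stimulation.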

Read-out in test [15]: E-selectin (Homo sapiens) (UniProt P16581)
As to the kind of experiment: BSK_SAg_Eselectin: BioMAP Diversity Plus: SAg Assay for Eselectin Biomarker Activity (AID 2283091). The following applies: primary human HUVEC with PBMC; actives raise or lower the signal. In short, it runs like this: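 Human umbilical vein endothelial cells co-cultured with peripheral blood mononuclear cells, SAg system. E-selectin is measured by ELISA 24 h after dosing and fitted bidirectionally against DMSO. Cytotoxicity is checked by SRB staining of parallel cultures.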

Read-out in test [16]: Monokine induced gamma interferon (MIG), CXCL9 (gene 4283)
As to the kind of experiment: BSK_SAg_MIG: BioMAP Diversity Plus: SAg Assay for Monokine induced gamma interferon (MIG) Biomarker Activity (AID 2283092). The following applies: primary human HUVEC with PBMC; actives raise or lower the signal. In short, it runs like this: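 Values reflect bidirectional fitting of ELISA-measured MIG against DMSO vehicle, taken 24 h after dosing of a co-culture of human umbilical vein endothelial cells and peripheral blood mononuclear cells.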

Test [17] in a line: BSK_SAg_PBMCCytotoxicity: PBMC Cytotoxicity Assessment in the BioMAP Diversity Plus: SAg Assay (AID 2283093).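 Also: PBMC superantigen activated with SEB plus TSST-1 one hour after compound addition; fitted both ways against DMSO so a hit may be loss or gain of signal.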 The following applies: primary human HUVEC with PBMC. Summed up: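 PBMC viability by Alamar Blue reduction, fluorescence read at 546/580 nm after 6 h dye exposure. Cells were dosed 1 h before SEB plus TSST-1 activation (20 ng/mL final each), then held 90 h; endothelial/PBMC human co-culture.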

Read-out in test [18]: Vascular cell adhesion molecule 1 (VCAM1), VCAM1 (gene 7412)
As to the kind of experiment: BSK_LPS_VCAM1: BioMAP Diversity Plus: LPS Assay for Vascular cell adhesion molecule 1 (VCAM1) Biomarker Activity (AID 2283086). The following applies: primary human HUVEC with PBMC; actives raise or lower the signal. Summed up:
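VCAM-1 quantified by ELISA in an LPS-activated co-culture of human endothelial cells and peripheral blood mononuclear cells, read 24 h post-treatment. Fitted in both directions versus DMSO; parallel SRB staining flags overt cytotoxicity.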

A word on the AC50: it is the concentration giving half of the maximal activity seen.

Calls of active or inactive are those of the source. The calls were made as follows: active = hit-call score of the fitted dose curve at least 0.9, where 1 is the maximum; inactive = score below 0.9.

Tumor necrosis factor (Homo sapiens), sequence (P01375 whole entry, looked up): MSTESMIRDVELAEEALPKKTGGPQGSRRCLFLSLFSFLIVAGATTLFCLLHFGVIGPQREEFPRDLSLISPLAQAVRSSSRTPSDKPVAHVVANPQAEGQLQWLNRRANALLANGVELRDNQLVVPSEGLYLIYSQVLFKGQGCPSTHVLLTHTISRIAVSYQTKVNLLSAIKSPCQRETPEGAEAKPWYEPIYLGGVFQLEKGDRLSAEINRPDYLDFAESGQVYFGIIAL
E-selectin (Homo sapiens), sequence (P16581 whole entry, looked up): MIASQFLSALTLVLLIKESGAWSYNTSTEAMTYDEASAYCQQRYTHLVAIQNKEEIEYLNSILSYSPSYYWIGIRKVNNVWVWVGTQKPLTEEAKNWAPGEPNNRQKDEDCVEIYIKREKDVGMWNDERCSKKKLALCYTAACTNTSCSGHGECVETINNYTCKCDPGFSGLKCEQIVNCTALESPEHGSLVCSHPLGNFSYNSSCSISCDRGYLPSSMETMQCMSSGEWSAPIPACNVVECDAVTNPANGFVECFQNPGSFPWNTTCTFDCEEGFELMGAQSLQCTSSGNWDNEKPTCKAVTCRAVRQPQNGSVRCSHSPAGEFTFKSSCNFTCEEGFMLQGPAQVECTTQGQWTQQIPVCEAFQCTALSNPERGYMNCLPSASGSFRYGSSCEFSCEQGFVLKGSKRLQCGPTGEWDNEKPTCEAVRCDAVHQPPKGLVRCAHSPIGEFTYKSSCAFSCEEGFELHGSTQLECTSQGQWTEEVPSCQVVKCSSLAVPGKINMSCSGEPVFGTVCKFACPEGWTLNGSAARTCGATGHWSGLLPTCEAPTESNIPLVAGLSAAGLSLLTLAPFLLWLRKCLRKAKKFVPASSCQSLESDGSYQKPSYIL

`CC(C)(C)CC(C)(C)c1ccc(O)cc1`: the AC50 was 9.64 µM (active) in [1]; 9.6 µM (active) in test [2]; 7.8 µM (active) with CD40, CD40 (gene 958) [3]; 11.7 µM (active) in [4]; 13.9 µM (active) in test [5]; 12.9 µM (active) in [6]. In addition, the half-maximal activity concentration (AC50) in test [7] is 8.47 µM (active); in [8], 10.5 µM (active); in test [10], 9.26 µM (active); in [11] it was 9.02 µM (active); in test [12], 10 µM (active); with CD38, CD38 (gene 952), 7.91 µM (active). The AC50 with CD40, CD40 (gene 958) [13] was 7.96 µM (active); with CD69, CD69 (gene 969) it was 11.5 µM (active); in test [14] it was 9.24 µM (active); in [15] it was 9.86 µM (active); in test [16], 10.7 µM (active); in test [17], 8.43 µM (active). In addition, the result in [9] was inactive.
With `CC(C)(C)c1cc(O)ccc1O`, the AC50 is 29.5 µM (active) in [1]; 31.3 µM (active) in test [2]; 5.75 µM (active) with CD40, CD40 (gene 958) [3]; 12.4 µM (active) in test [4]; 13.1 µM (active) in [5]; 28.5 µM (active) in [6]. Further, the half-maximal activity concentration (AC50) was 14.5 µM (active) in test [7]; 13 µM (active) in test [8]; 5.94 µM (active) in test [9]; 12.1 µM (active) in [10]; 20 µM (active) in test [11]; 9.38 µM (active) in [12]. The concentration at half-maximal activity (AC50) was 8.22 µM (active) in the test with CD38, CD38 (gene 952); 8.26 µM (active) in the test with CD40, CD40 (gene 958) [13]; 5.54 µM (active) in the test with CD69, CD69 (gene 969); 8.93 µM (active) in test [14]; 5.56 µM (active) in test [15]; 11.4 µM (active) in [16]. For the same compound, the AC50 in test [17] is 3.17 µM (active).
Consider `C[C@@H]1C[C@@H]([C@H](O)CC2CC(=O)NC(=O)C2)C(=O)[C@@H](C)C1`, for which the AC50 is 4.67 µM (active) in test [1]; 13.2 µM (active) in test [2]; 3.35 µM (active) with CD40, CD40 (gene 958) [3]; 1.77 µM (active) in test [4]; 6.73 µM (active) in [5]; 6.14 µM (active) in test [6]. For the same compound, the half-maximal activity concentration (AC50) in test [7] was 5.63 µM (active); in test [8] it was 7.05 µM (active); in test [9], 5.67 µM (active); in test [10], 4.48 µM (active); in test [11], 17.9 µM (active); in test [12], 7.89 µM (active). Besides, the AC50 in test [18] was 9.45 µM (active); with CD38, CD38 (gene 952), 6.11 µM (active); with CD40, CD40 (gene 958) [13] it was 2.6 µM (active); with CD69, CD69 (gene 969), 6.63 µM (active); in [14], 7.88 µM (active); in [15], 0.585 µM (active). Further, the AC50 in [16] is 13 µM (active); in test [17], 4.6 µM (active).
